About 3,200 (25%) of roughly 13,000 compounds showed an effect of 50% or more. Some of the results follow.
Tested on: P. falciparum stage V gametocytes
Set-up: BacTiter-Glo ATP luminescence viability of purified stage V gametocytes in 384-well plates, per cent inhibition versus DMSO
Conditions: 48 h, 5 µM; inhibitor

Row | Structure (SMILES) | % Inhibition
1 | Cc1c(C)c2c(c(C)c1O)CC[C@@](C)(C(=O)N1CCC(CCN3CCC(c4c[nH]c5ccccc45)CC3)CC1)O2 [TCMDC-139898] | 69.88%
2 | FC(F)(F)c1ccc2nccc(NCc3ccccc3)c2c1 [TCMDC-138259] | -8.95%
3 | Cc1cc2ccc(CNCCc3ccccc3Br)cc2nc1N [TCMDC-138094] | 34.17%
4 | O=C(/C=C/c1ccc(Cl)c(Cl)c1)NCCCCCN1CCN(C(=O)Nc2cccc(F)c2)CC1 [TCMDC-135731] | 4.224%
5 | Cc1cccc(Nc2nc(N[C@@H]3CCCNC3)nc3cc[nH]c(=O)c23)c1 [TCMDC-134835] | -44.23%
6 | CCN(c1ccc(F)cc1)S(=O)(=O)c1cc(Br)cc2c1N(C(=O)C1CC1)CC2 [TCMDC-123802] | -9.966%
7 | CNc1nc(N/N=C/c2cc([N+](=O)[O-])c(Cl)cc2Cl)nc(Nc2cccc(C(F)(F)F)c2)n1 [TCMDC-124087] | -4.111%
8 | Cc1nc2ccc([N+](=O)[O-])cc2c(=O)n1OCc1ccccc1 [TCMDC-131598] | 18.76%
9 | COc1ccc(C(c2ccc(N(C)C)cc2)c2ccc(N(C)C)cc2)cc1 [TCMDC-125652] | 48.26%
10 | O=[N+]([O-])c1cccc(CNCC2CCC(CNCc3cccc([N+](=O)[O-])c3)CC2)c1 (stereo not drawn) [TCMDC-141176] | 8.201%
11 | O=C(Nc1ccc2c(c1)CCC2)c1ccc(CN2CCCN(Cc3cccc(O)c3)CC2)cc1 [TCMDC-136388] | -14.41%
12 | CC(=O)Oc1cc(C(=O)Nc2ccc(Cl)cc2)cc2ccccc12 [TCMDC-123708] | 7.424%
13 | O=C(Nc1cccc(CN2CCCN(CCc3ccccc3)CC2)c1)c1cc2ccccc2s1 [TCMDC-141870] | 77.28%
14 | COc1cccc([C@@H](CC(=O)Nc2cc(C(F)(F)F)ccc2OC)Nc2ccc(C#N)c3ccccc23)c1 [TCMDC-132309] | 11.85%
15 | COc1ccc(CNC2Cc3ccccc3C2)cc1-c1ccc(S(=O)(=O)NCCc2ccccn2)s1 [TCMDC-132255] | 98.81%
16 | Cc1ccnc2nc(C(=O)Nc3cc(Cl)ccc3N3CCOCC3)nn12 [TCMDC-124435] | 7.323%
17 | CC[C@H]1CN2CC[C@@H]1C[C@H]2[C@H](O)c1cc(N2CCC(C(N)=O)CC2)nc2ccc(OC)cc12 [TCMDC-141441] | -22.84%
18 | CN1CCN(c2cc(-c3ccncc3)nc(-c3cccnc3)n2)CC1 [TCMDC-125596] | 38.53%
19 | CCN1CCN(Cc2ccc(-c3ccc(NS(=O)(=O)c4cccc5cccnc45)cc3)cc2)CC1 [TCMDC-136479] | -5.672%
20 | CCCN(CCC)S(=O)(=O)c1ccc(C(=O)Nc2nc3ccc(-c4cc(=O)[nH]c(Nc5ccccc5Cl)n4)cc3[nH]2)cc1 [TCMDC-135852] | -12.1%
21 | COc1cc(CNC[C@@H](O)[C@H](Cc2ccccc2)NC(=O)c2cc(C3CCCC3)cc(N3CCCCS3(=O)=O)c2)cc(OC)c1 [TCMDC-134561] | 14.07%
22 | O=C(c1ccc(Cl)cc1)C1CCCN(C2CCN(CCc3ccccc3)CC2)C1 (stereo not drawn) [TCMDC-124655] | -36.02%
23 | COc1cc(Cc2cnc(N)nc2N)cc(OC)c1OCCNC(=O)[C@@H](N)CCC(=O)O [TCMDC-137685] | -2.761%
24 | Brc1ccc(Nc2nc3ccccc3nc2Nc2ccc(Br)cc2)cc1 [TCMDC-125776] | -38.43%

Row | Structure (SMILES) | % Inhibition
25 | O=C(c1cccc(-c2noc(C(F)(F)F)n2)c1)N1CCN(c2ccncc2)CC1 [TCMDC-132423] | 9.188%
26 | CCCCCCn1ccc2c3c(N)nc(N)nc3ccc21 [TCMDC-137994] | 106.4%
27 | O=C(/C=C/c1ccc(Cl)c(Cl)c1)NC1CCC(CN2CCC(c3c[nH]c4ccccc34)CC2)CC1 (stereo not drawn) [TCMDC-139447] | 56.58%
28 | COc1ccc(-c2cnc3[nH]cc(-c4ccncc4)c3c2)cc1OC [TCMDC-135853] | 140.3%
29 | Cc1ccc(C)c2c1[nH]c1ccc(C3=NCCN3)cc12 [TCMDC-137683] | 24.52%
30 | COc1cccc(NC(=O)c2ccc(NCCCN3CCC(C)CC3)c([N+](=O)[O-])c2)c1 [TCMDC-125690] | 0.09701%
31 | COc1cc(COc2c(C)nc(N)nc2N)cc(OC)c1OC [TCMDC-131346] | 7.837%
32 | Cc1ccc(O)c(C(=O)c2cnc3c(c2)c(-c2ccc(F)cc2)c(C#N)c(=O)n3C)c1 [TCMDC-124507] | 19.5%
33 | O=C(Nc1cccc(F)c1)NC1CCN(CCCCCNC(=O)C2CC2c2ccc(Cl)c(Cl)c2)CC1 (stereo not drawn) [TCMDC-136248] | 79.62%
34 | CCNc1cc(C(=O)N[C@@H](Cc2ccccc2)[C@H](O)CNC2CC3CCC2C3)cc(N2CCCCS2(=O)=O)c1 (stereo partly drawn) [TCMDC-135107] | 91.01%
35 | Cc1cccc2nc(-c3ccc(-c4cccc(C(=O)NCCN5CCCC5)c4)s3)[nH]c12 [TCMDC-132317] | 13.21%
36 | Nc1c2ccccc2nc2cc([N+](=O)[O-])ccc12 [TCMDC-132031] | 75.87%
37 | CC(=O)NCCNc1nccc(N2CCc3ncnc(Nc4ccc(OCc5cccc(F)c5)c(Cl)c4)c3C2)n1 [TCMDC-135392] | 4.041%
38 | O=C(/C=C/c1ccc(Cl)c(Cl)c1)NCCCCCN1CCC(NC(=O)Nc2ccc(OC(F)F)cc2)CC1 [TCMDC-135722] | -13.06%
39 | COc1ccc2c(c1)CCCC2C(C)NCC(O)c1cccc(C(F)(F)F)c1 (stereo not drawn) [TCMDC-131535] | -11.59%
40 | CCCCCCCCn1c2c(c(=N)c3c1CCC3)CCCC2 [TCMDC-125653] | 74.53%
41 | CC1CN(Cc2ccccc2)CCN1c1ccc(NC(=O)c2cccs2)cc1 (stereo not drawn) [TCMDC-135005] | 31.52%
42 | COc1cccc(CNC[C@@H](O)[C@H](Cc2ccccc2)NC(=O)c2cc(NC(C)C)cc(N3CCCCS3(=O)=O)c2)c1 [TCMDC-135205] | 28.03%
43 | CN(C)Cc1ccc(-c2ccc3c(Nc4ccc(Cl)cc4F)ccnc3c2)o1 [TCMDC-138389] | 51.2%
44 | O=C(NC1CC1)c1ccc(Nc2nccc(-c3c(-c4cccc(NC(=O)c5c(F)cccc5F)c4)nn4ccccc34)n2)cc1 [TCMDC-136002] | -35.37%
45 | Clc1ccccc1CCNCC1CCN(CC2CCCCC2)CC1 [TCMDC-141344] | 100.3%
46 | Cc1nc2ccc3ccc(CN(C)c4ccc(C(=O)N[C@@H](CCC(=O)O)C(=O)O)cc4)cc3c2c(=O)[nH]1 [TCMDC-138089] | 24.11%
47 | CN1CCC(Oc2ccc(CN3CC[C@H](NC(=O)c4cccc(C#N)c4)C3)c3ccccc23)C1 (stereo partly drawn) [TCMDC-135277] | 88.31%
48 | CCC(C)NC(=O)Cn1c2ncccc2c(=O)n1-c1ccc(C)cc1 (stereo not drawn) [TCMDC-124738] | -0.9664%

Row | Structure (SMILES) | % Inhibition
49 | CC1CCCCC1N(C)C1CCN(CCCNC(=O)C=Cc2ccc(Cl)cc2Cl)CC1 (stereo not drawn) [TCMDC-124444] | 93.47%
50 | O=c1[nH]c(=O)n2c(nc3ccccc32)[nH]1 [TCMDC-131695] | 19.78%
51 | CSc1ccc2ccccc2c1CNCCCCCCNCc1c(SC)ccc2ccccc12 [TCMDC-137758] | 72.82%
52 | O=C(NCCN1CCC(NC(=O)c2ccc(-c3ccccn3)s2)CC1)c1ccc(Cl)c(Cl)c1 [TCMDC-141947] | -22.55%
53 | N#Cc1ccc2c(c1)CCN(CCC1CCC(Nc3ncnc4ccccc34)CC1)C2 (stereo not drawn) [TCMDC-139358] | -22.56%
54 | Cc1cc(CN2CCC(C(=O)Nc3ccc(-c4nc5ccccc5[nH]4)cc3)CC2)oc1C [TCMDC-124612] | -34.2%
55 | CCCNCc1ccc(-c2ccc(CN(CCOC)C(=O)[C@H]3CCCO3)cc2)nc1 [TCMDC-141530] | 80.98%
56 | O=C(Cc1cc(=O)oc2cc(O)ccc12)NC1CCC(CN2CCC(c3c[nH]c4ccccc34)CC2)CC1 (stereo not drawn) [TCMDC-139882] | -52.99%
57 | c1ccc2oc(-c3cc4ccncc4cc3OC3CCNCC3)cc2c1 [TCMDC-134160] | 92.38%
58 | Oc1ccc(-c2ccccc2)cc1CN1CCCCCC1 [TCMDC-124203] | 12.06%
59 | COc1cc(F)c2ncc(Cl)c(CCN3CCC(NCc4ccc5c(n4)NC(=O)CS5)CC3)c2c1 [TCMDC-134318] | 94.95%
60 | COc1ccc2nccc([C@@H](O)CN3CCC(NCc4ccc5c(c4)OCCO5)CC3)c2c1 [TCMDC-141123] | 9.641%
61 | CNCC(O)c1cc(Cl)c(Cl)cc1C (stereo not drawn) [TCMDC-131255] | 13.21%
62 | COc1cc2nc(Cl)nc(Nc3ccncc3)c2cc1OC [TCMDC-123606] | 31.62%
63 | COc1ccc(CN2CCN(CC(=O)Nc3cc(Cl)ccc3-n3cncn3)CC2)cc1F [TCMDC-125242] | 66.84%
64 | COc1ccc2nccc([C@@H](O)CN3CCC(NC(=O)/C=C/c4cc(F)cc(Br)c4)CC3)c2c1 [TCMDC-141031] | -7.765%
65 | Cc1[nH]cnc1Cc1ccc2c(c1O)c1ccccc1n2C [TCMDC-131955] | -82.46%
66 | CC(=O)Nc1ccc(S(=O)(=O)Nc2c(C)cc(Cc3cnc(N)nc3N)cc2C)cc1 [TCMDC-137632] | -8.406%
67 | CCOc1c(CCNCCCCNCCc2ccc3ccccc3c2OCC)ccc2ccccc12 [TCMDC-137759] | 109.7%
68 | NC1CCCN(Cc2ccc(-c3ccc(-c4nc5ccc(F)cc5[nH]4)s3)cc2)C1 (stereo not drawn) [TCMDC-133856] | 57.48%
69 | COc1ccc(CCNCc2ccc3c(C)cc(N)nc3c2)cc1 [TCMDC-138096] | 41.14%
70 | CN(C)CCOc1ccc(-c2cc(-c3ccc(Cl)c(O)c3)c(-c3ccncc3)o2)cc1 [TCMDC-141254] | -18.41%
71 | CN(CCCCCN1CCC(NC(=O)Nc2ccc(Oc3ccccc3)cc2)C1)C(=O)/C=C/c1ccc(Cl)c(Cl)c1 (stereo not drawn) [TCMDC-139532] | -7.519%
72 | Cc1cccc(CN2CCN(c3ncc(C(=O)NC4CC4)cc3Cl)CC2)c1 [TCMDC-134604] | 4.534%

Source: paper PMC4552634, “A New Set of Chemical Starting Points with Plasmodium falciparum Transmission-Blocking Potential for Antimalarial Drug Discovery” (PLoS ONE, 2015)
